PubChem BioAssay (NCATS)
Records with an inconclusive call do not appear. Entries that show only a call come without a potency. Calls of active or inactive are those of the source. Calls come from the whole dose curve; as a rule, active = well fitted inhibition curve with a large enough effect; inconclusive = small, poorly fitted or top-dose-only effect; inactive = flat fitted curve, though single readings scatter. Where a SMILES comes first, the peptide text is derived from it. Bridges are numbered along the chain shown (N, C = ends). [ ]: non-standard residue; d: D form. hArg = N=C(N)NCCCC[C@H](N)C(=O)O; Mpa = O=C(O)CCS

What was measured:
[1] = molecular target: Glutathione peroxidase 1 (Homo sapiens) (UniProt P07203); assay: Primary qHTS Assay for Inhibitors of Recombinant Selenoprotein Glutathione Peroxidase 1 (GPX1) (AID 1845191)
Chain of Glutathione peroxidase 1 (Homo sapiens) (P07203 whole entry, looked up): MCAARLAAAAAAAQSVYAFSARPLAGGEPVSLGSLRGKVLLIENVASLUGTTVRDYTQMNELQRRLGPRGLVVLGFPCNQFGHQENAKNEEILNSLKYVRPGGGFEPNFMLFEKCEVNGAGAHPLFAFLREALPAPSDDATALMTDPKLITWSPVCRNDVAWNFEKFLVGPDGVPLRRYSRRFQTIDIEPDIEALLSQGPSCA
Outline: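 GR-coupled readout: NADPH consumption tracked by fluorescence, ex 340/em 450 nm, at t=0 and after 15 min at RT. Final mix 10 nM GPX1, 1 mM GSH, 0.5 mM CHP, 0.5 mM NADPH, 100 nM GR, 0.01% BSA, following 30 min enzyme–compound preincubation.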

[2] = molecular target: Phospholipid hydroperoxide glutathione peroxidase GPX4 (Homo sapiens) (UniProt P36969); assay: Primary qHTS Assay for Inhibitors of Recombinant Selenoprotein Glutathione Peroxidase 4 (GPX4) (AID 1845192)
Chain of Phospholipid hydroperoxide glutathione peroxidase GPX4 (Homo sapiens) (P36969 whole entry, looked up): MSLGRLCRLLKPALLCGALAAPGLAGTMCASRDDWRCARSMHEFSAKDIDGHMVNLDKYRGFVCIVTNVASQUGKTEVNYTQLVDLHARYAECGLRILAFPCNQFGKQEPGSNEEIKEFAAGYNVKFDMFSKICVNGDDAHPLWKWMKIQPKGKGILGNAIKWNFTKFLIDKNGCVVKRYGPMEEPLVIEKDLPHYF
Outline: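 Steps: GPX4 plus compound, 30 min RT; add GR/GSH/NADPH master mix; start with cumene hydroperoxide; read 340/450 nm fluorescence at 0 and 15 min. Finals were 200 nM GPX4, 1 mM GSH, 0.5 mM CHP, 0.5 mM NADPH, 100 nM GR.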
Note: nearly all actives have a fitted effect of over 65% in size.

For `CC[N+](CC)(CC(=O)Nc1c(C)cccc1C)Cc1ccccc1`, the Potency [1] was “inactive” and the Potency [2] was “inactive”.

For `NC(=O)[C@@H]1CSSCCC(=O)N[C@@H](CCCCN=C(N)N)C(=O)NCC(=O)N[C@@H](CC(=O)O)C(=O)N[C@@H](Cc2c[nH]c3ccccc23)C(=O)N2CCC[C@H]2C(=O)N1` ([Mpa][hArg]GDWPC-NH2; disulfide 1-7), the Potency [1] was “inactive” and the Potency [2] was “inactive”.

`CC(C)C[C@@H](N)C(=O)O` was tested, and the Potency [1] was “inactive” and the Potency [2] was “inactive”.

In the case of `CC(=O)[C@@]1(O)CC[C@H]2[C@@H]3C[C@H](C)C4=CC(=O)C=C[C@]4(C)[C@@]3(F)[C@@H](O)C[C@@]21C`, the Potency [1] is reported as “inactive” and the Potency [2] is reported as “inactive”.

With `CC(=O)OC[C@H]1O[C@@](COC(C)=O)(O[C@H]2O[C@H](COC(C)=O)[C@@H](OC(C)=O)[C@H](OC(C)=O)[C@H]2OC(C)=O)[C@@H](OC(C)=O)[C@@H]1OC(C)=O` the Potency [1] was “inactive” and the Potency [2] was “inactive”.

With `CCCCCOC(=O)Nc1nc(=O)n([C@@H]2O[C@H](C)[C@@H](O)[C@H]2O)cc1F` the Potency [1] was “inactive” and the Potency [2] was “inactive”.

In the case of `COc1ccc(O)cc1`, the Potency [1] is reported as “inactive” and the Potency [2] is reported as “inactive”.

`COc1ccc(NS(=O)(=O)c2ccc(N)cc2)nn1` was tested, and the Potency [1] was “inactive” and the Potency [2] was “inactive”.

For `CC(=O)Oc1cccc(O)c1`, the Potency [1] was “inactive” and the Potency [2] was “inactive”.

With `NC(N)=NCCN1CCCCCCC1` the outcome [1] was “inactive [at 0.4 µM]” and the outcome [2] was “inactive [at 0.409 µM]”.

`COc1ccccc1OCC(O)CO` (stereo unspecified) was tested, and the Potency [1] was “inactive” and the Potency [2] was “inactive”.

In the case of `Cc1ccccc1N=Nc1ccc(N=Nc2c(O)ccc3ccccc23)c(C)c1`, the Potency [1] is reported as “inactive” and the Potency [2] is reported as “inactive”.

With `Cc1onc(-c2ccccc2)c1-c1ccc(S(N)(=O)=O)cc1` the Potency [1] was “inactive” and the Potency [2] was “inactive”.
